Screening data: PubChem BioAssay, several laboratories
TROY signal inh: inhibitors of TROY-driven NF-kB signaling, primary screen, Q293 LMP1-TROYcd cells, NF-kB luciferase, uHTS. inhibition, % at 10 µM. hit rate 0.98% among 360,000. Q293 LMP1-TROYcd NF-kB luciferase reporter, 4 h;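 active means compounds whose plate-normalised and pattern-corrected inhibition of the luciferase reporter signal at the single screening dose is 50% or more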
LMP1 NFkB inh: EBV LMP1-driven NF-kappaB luciferase reporter inhibitors, primary screen, cell-based, luminescence, single point; LMP1-induced NF-kappaB luciferase reporter cells; inhibition, % at 12.5 µM; hit rate 0.69% among 350,000; AID 504558, 2011; in the data active means inhibition above about 41%
HSP90 inh: HSP90 inhibitors, primary screen, cell lysate, luminescence | Rabbit reticulocyte lysate, luciferase refolding luminescence, 3 h | hit rate 0.91% among 290,000 | inhibition, % at 5.6 µM;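 active means inhibition above the screen-wide mean plus 3 SD, computed separately per campaign, cut at about 16% in these data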;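 further: inhibitors lower the luminescence because luciferase stays unfolded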
aDG glyco up: activators of alpha-DG glycosylation, primary screen, uHTS, Pro5-aDG cells, AlphaScreen; AID 624168, 2012; alpha-DG glycosylation AlphaScreen (IIH6); 0% Pro5, 100% B10-LARGE cell signal; activation, % at 10 µM; hit rate 0.22% among 360,000;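 active means activation of at least 8% versus controls, or a plate z-score of at least 8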;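 further: Pro5 are CHO cells carrying HIG-tagged alpha-DG that lacks glycosylation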
LGR2 inh: inhibitors of bursicon-induced LGR2 CRE-luciferase signal, primary screen, cell-based, HEK293, CRE-luciferase reporter, bursicon stimulation; AID 720647, 2013; inhibition, % at 9.99 µM; hit rate 0.35% among 380,000; bursicon-stimulated, 4 h; Drosophila bursicon receptor LGR2 (rickets);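 active means drop in luminescence signal, shown as inhibition above about 50% in the replicate tests, limit read from the data, passing the limit was not always enough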;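 further: agonist challenge used bursicon conditioned medium at about half maximal strength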
TWEAK Fn14 block: inhibitors of TWEAK-Fn14 signaling, primary screen, luciferase reporter cells, uHTS; inhibition, % at 10 µM; hit rate 2% among 360,000; TWEAK-stimulated Fn14 reporter cells, luciferase luminescence, 8 h; AID 1159606, 2016; in the data active means inhibition above about 50%
Large screens that a line does not name were inactive. In the library only some 2.6% were active in any assay of this set; here they are far more common.

CC1OC(OC2CC(O)C3(CO)C4C(O)CC5(C)C(C6=CC(=O)OC6)CCC5(O)C4CCC3(O)C2)C(O)C(O)C1O (configuration not stated)	LMP1 NFkB inh 80.0, LGR2 inh 89.6, TWEAK Fn14 block 91.6 (no result: HSP90 inh)
COC(=O)[C@H]1[C@H](CO)[C@H]2Cn3c(ccc(-c4ccccc4)c3=O)[C@@H]1N2CC1CCOCC1	none (no result: TROY signal inh, LMP1 NFkB inh, HSP90 inh, aDG glyco up, TWEAK Fn14 block)
COc1ccc(CC2NCC(O)C2OC(C)=O)cc1 (configuration not stated)	TROY signal inh 87.6, LMP1 NFkB inh 88.2, TWEAK Fn14 block 100.5 (no result: HSP90 inh, LGR2 inh)
CCc1ccc(N2C(=O)NC(=O)/C(=C/c3cccn3CCOc3ccc(C(C)CC)cc3)C2=O)cc1 (configuration not stated)	HSP90 inh 29.4, TWEAK Fn14 block 64.5
C[C@@H]1O[C@@H](O[C@@H]2C=C3CCC4C(CC[C@]5(C)[C@@H](c6ccc(=O)oc6)CC[C@]45O)[C@@]3(C)CC2)[C@H](O)[C@H](O)[C@H]1O (some centres not stated)	LMP1 NFkB inh 88.1, TWEAK Fn14 block 82.5 (no result: HSP90 inh)
CCN1[C@@H]2Cn3c(ccc(-c4ccc(OC)cc4)c3=O)[C@H]1[C@@H](C(=O)OC)[C@@H]2CO	none (no result: TROY signal inh, LMP1 NFkB inh, HSP90 inh, aDG glyco up, TWEAK Fn14 block)
CC(O)C1C=CC=CC(=O)OC2CC3OC4C5OC5(C)CCC4(COC(=O)C4OC4(C)C(O)CO1)C2(C)C31CO1 (configuration not stated)	TROY signal inh 85.2, LMP1 NFkB inh 84.3, LGR2 inh 101.2, TWEAK Fn14 block 99.0 (no result: HSP90 inh)
C[C@@H]1O[C@@H](O[C@@H]2C=C3CC[C@@H]4C(CC[C@]5(C)[C@@H](c6ccc(=O)oc6)CC[C@]45O)[C@@]3(C)CC2)[C@H](O)[C@H](O)[C@H]1O (some centres not stated)	TROY signal inh 50.9, LMP1 NFkB inh 82.3, LGR2 inh 86.0, TWEAK Fn14 block 85.9 (no result: HSP90 inh)
COc1ccc(C#Cc2ccc([C@@H]3[C@H]4CN(C(=O)Cc5ccncc5)CCCCN4[C@H]3CO)cc2)cc1	none (no result: TROY signal inh, LMP1 NFkB inh, HSP90 inh, aDG glyco up, TWEAK Fn14 block)
N#Cc1cccc(-c2ccc([C@H]3[C@H](CO)N4CCCCN(C(=O)Cc5ccccc5)C[C@@H]34)cc2)c1	none (no result: TROY signal inh, LMP1 NFkB inh, HSP90 inh, aDG glyco up, TWEAK Fn14 block)
COC(=O)C[C@@H]1CC[C@H]2NC[C@@H](O)COC[C@@H]2O1	none (no result: TROY signal inh, LMP1 NFkB inh, HSP90 inh, aDG glyco up, TWEAK Fn14 block)
O=C1CNC[C@@H]2[C@@H](c3ccc(Br)cc3)[C@H](CO)N12	none (no result: TROY signal inh, LMP1 NFkB inh, HSP90 inh, aDG glyco up, TWEAK Fn14 block)
Nc1nnc(P(c2ccccc2)c2ccccc2)s1	none
COc1ccccc1/C=C1\C(=O)NC(=S)N(c2ccccc2)C1=O	none (no result: LMP1 NFkB inh)
CC(=O)OC1C(=O)OCC23CCC4(C)OC4C2OC2CC(OC(=O)C=CC=CC(=O)OCCC1C)C3(C)C21CO1 (configuration not stated)	TROY signal inh 84.1, LMP1 NFkB inh 80.7, LGR2 inh 104.6, TWEAK Fn14 block 99.2 (no result: HSP90 inh)
CCN1C(=O)/C(=C/c2ccc(N(CC)CC)cc2OC)C(=O)NC1=S	TWEAK Fn14 block 67.3
c1ccc(P(c2ccccn2)c2ccccn2)cc1	TROY signal inh 59.3
CC(=O)C1CCC2(O)C3CCC4=CC(=O)CCC4(C)C3CCC12C (configuration not stated)	none (no result: HSP90 inh)
COC(=O)C12OCC34C(CC5C(C)=C(O)C(=O)CC5(C)C3C(O)C1O)OC(=O)C(OC(=O)/C=C(\C)C(C)C)C24 (configuration not stated)	TROY signal inh 84.7, LMP1 NFkB inh 95.4, LGR2 inh 101.1, TWEAK Fn14 block 94.8 (no result: HSP90 inh)
COC(COC(N)=O)C1=C(N2CC2)C(=O)C(C)=C(N2CC2)C1=O (configuration not stated)	none (no result: HSP90 inh)
CCC(=O)N1[C@@H]2Cn3c(ccc(-c4cccc(F)c4)c3=O)[C@H]1[C@@H](C(=O)OC)[C@@H]2CO	none (no result: TROY signal inh, LMP1 NFkB inh, HSP90 inh, aDG glyco up, TWEAK Fn14 block)
CCCCC(CC)COCCCN=Cc1c(O)[nH]c(=S)[nH]c1=O (configuration not stated)	TWEAK Fn14 block 59.6 (no result: LMP1 NFkB inh)
C[N+](C)(C)CC#CCOC(=O)Nc1cccc(Cl)c1	LMP1 NFkB inh 81.5 (no result: HSP90 inh)
CC1=C(N2CC2)C(=O)C(CO)=C(N2CC2)C1=O	LMP1 NFkB inh 88.8 (no result: HSP90 inh)
COc1ccc(CC(=O)N2CCN(C)CC2)cc1	none (no result: LGR2 inh)
